Source: PubChem BioAssay AID1159580 (chemical genetic matrix, 2015)
About 2,000 (36%) of roughly 5,500 compounds were called active. Inconclusive results (about 18%) are left out. No stated cut-off is given here; in the data, active means normalized growth mostly below about 0.91 (no sharp cut-off); inconclusive means no clear call, values can overlap the other calls; inactive means mostly above about 0.92. This is one part of the list.

Assay: chemical genetic growth profiling, strain panel (AID 1159580);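 further: tested at 20 µM; growth read once vehicle control cultures reached saturation at 30 °C; 1 = growth at the plate median or of vehicle wells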
Conditions: growth OD

Measured: normalized growth

Clc1ccc(OCCOc2ccc(Cl)cc2)cc1
inactive: S. cerevisiae deletion strains, locus YAL013W, strain DEP1, stronger effect = lower value 1.01 | S. cerevisiae deletion strains, locus YBR229C, strain ROT2, stronger effect = lower value 0.99 | S. cerevisiae deletion strains, locus YDL101C, strain DUN1, stronger effect = lower value 1.04 | S. cerevisiae deletion strains, locus YDL134C, strain PPH21, stronger effect = lower value 0.996 | S. cerevisiae deletion strains, locus YDR150W, strain NUM1, stronger effect = lower value 1.01 | S. cerevisiae deletion strains, locus YEL061C, strain CIN8, stronger effect = lower value 0.99 | S. cerevisiae deletion strains, locus YGR078C, strain PAC10, stronger effect = lower value 1.02 | S. cerevisiae deletion strains, locus YHR030C, strain SLT2, stronger effect = lower value 0.978 | S. cerevisiae deletion strains, locus YHR087W, strain rtc3, stronger effect = lower value 0.965 | S. cerevisiae deletion strains, locus YJL187C, strain SWE1, stronger effect = lower value 1.02 | S. cerevisiae deletion strains, locus YJR043C, strain POL32, stronger effect = lower value 1.04 | S. cerevisiae deletion strains, locus YJR075W, strain HOC1, stronger effect = lower value 0.998 | S. cerevisiae deletion strains, locus YLR039C, strain RIC1, stronger effect = lower value 1.01 | S. cerevisiae deletion strains, locus YLR058C, strain SHM2 (second series), stronger effect = lower value 1.01 | S. cerevisiae deletion strains, locus YLR085C, strain ARP6, stronger effect = lower value 1.01 | S. cerevisiae deletion strains, locus YLR262C, strain YPT6, stronger effect = lower value 0.95 | S. cerevisiae deletion strains, locus YML094W, strain GIM5, stronger effect = lower value 0.971 | S. cerevisiae deletion strains, locus YMR219W, strain ESC1, stronger effect = lower value 1.02 | S. cerevisiae deletion strains, locus YMR263W, strain SAP30, stronger effect = lower value 1.01 | S. cerevisiae deletion strains, locus YNL128W, strain TEP1, stronger effect = lower value 1.01 | S. cerevisiae deletion strains, locus YNL153C, strain GIM3, stronger effect = lower value 1 | S. cerevisiae deletion strains, locus YNL298W, strain CLA4 (second series), stronger effect = lower value 0.989 | S. cerevisiae deletion strains, locus YNL322C, strain KRE1, stronger effect = lower value 0.998 | S. cerevisiae deletion strains, locus YNR030W, strain Alg12, stronger effect = lower value 0.983 | S. cerevisiae deletion strains, locus YOL006C, strain TOP1, stronger effect = lower value 0.937 | S. cerevisiae deletion strains, locus YPL055C, strain LGE1, stronger effect = lower value 0.975 | S. cerevisiae deletion strains, locus YPL241C, strain CIN2, stronger effect = lower value 0.986 | S. cerevisiae deletion strains, locus YPR135W, strain CTF4, stronger effect = lower value 1.07 | S. cerevisiae strains, strain wild type, stronger effect = lower value 1.01
